Bioassay records (PubChem)
Rows were chosen to be rich in hits. Some 1.3% of all compounds tested hit in one or more screens of this group.
NR5A2 inv ag: LRH-1 (NR5A2) inverse agonists, primary screen, cell-based, luminescence, HEK293T, StAR-luciferase reporter. 360,000 tested, 0.13% active. LRH-1 transfected, 24 h. AID 602396, 2012. Nuclear receptor subfamily 5 group A member 2 (Homo sapiens), O00482. inhibition, % at 3.6 µM;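 active = inhibition above the mean inhibition of all tested compounds plus 3 SD, cut at about 73% in these data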;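 also: 0% = DMSO wells and 100% = reporter-only cells lacking LRH-1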
Target sequence (O00482 whole entry, looked up): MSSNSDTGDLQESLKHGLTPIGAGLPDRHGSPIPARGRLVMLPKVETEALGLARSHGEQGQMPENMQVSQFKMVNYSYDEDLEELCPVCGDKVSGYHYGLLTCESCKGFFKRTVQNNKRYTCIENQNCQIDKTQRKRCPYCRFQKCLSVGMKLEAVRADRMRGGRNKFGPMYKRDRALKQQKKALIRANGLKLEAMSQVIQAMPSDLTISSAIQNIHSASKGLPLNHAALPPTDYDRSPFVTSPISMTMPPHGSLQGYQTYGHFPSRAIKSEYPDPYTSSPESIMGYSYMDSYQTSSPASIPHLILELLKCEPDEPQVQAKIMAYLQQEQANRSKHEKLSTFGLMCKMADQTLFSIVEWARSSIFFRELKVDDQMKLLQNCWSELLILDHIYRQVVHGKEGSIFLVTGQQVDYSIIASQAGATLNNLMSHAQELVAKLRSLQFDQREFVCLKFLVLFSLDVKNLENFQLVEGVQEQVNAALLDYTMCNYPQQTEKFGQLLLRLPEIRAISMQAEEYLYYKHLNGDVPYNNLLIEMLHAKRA
SRC3 inh: SRC3 coactivator transcriptional activity inhibitors, primary screen, cell-based, luminescence; Nuclear receptor coactivator 3 (Homo sapiens), Q9Y6Q9; HEK293 GAL4-SRC3 luciferase reporter; inhibition, % at 3.6 µM; 360,000 tested, 0.17% active; AID 588352, 2011;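 active = inhibition above a per-campaign cutoff, the mean of all compounds plus 3 SD, cut at about 60% in these data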;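 also: 0% = DMSO-treated cells and 100% = gossypol-treated cells at 36 µM; higher means less SRC3-driven luciferase light from the GAL4 reporter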
Gli-Sufu antag: Gli-Sufu pathway antagonists, primary screen, luciferase luminescence, Sufu-KO-LIGHT cells, uHTS; Sufu-KO-LIGHT fibroblasts, Gli luciferase reporter luminescence; inhibition, % at 5 µM; 340,000 tested, 0.74% active; AID 588413, 2011;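 active = inhibition above about 55%, limit read from the data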;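 also: 0% = DMSO-treated cells and 100% = wells with medium but no cells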
NCOA1 inh: SRC1 coactivator transcriptional activity inhibitors, primary screen, cell-based, luminescence | Nuclear receptor coactivator 1 (Homo sapiens), Q15788 | HEK293 GAL4-SRC1 luciferase reporter | inhibition, % at 3.6 µM | 360,000 tested, 0.12% active | AID 588354, 2011;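 active = inhibition above the campaign mean plus 3 SD, with each screening campaign given its own cutoff, cut at about 60% in these data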;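 also: 0% = DMSO treated cells and 100% = gossypol at 36 µM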
SRC2 inh: inhibition of GAL4-SRC2 driven luciferase reporter, primary screen, SRC2 inhibitor project, cell-based, luminescence. Nuclear receptor coactivator 2 (Homo sapiens), Q15596. HEK293 GAL4-SRC2 luciferase reporter. 370,000 tested, 0.17% active. inhibition, % at 9 µM;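 active = inhibition above the mean inhibition of all tested compounds plus 3 SD, set per campaign, cut at about 52% in these data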;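 also: 0% = DMSO treated cells and 100% = cells given Gossypol at 36 µM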
NR2F2 inh: NR2F2 transcriptional activity inhibitors, primary screen, cell-based, luciferase reporter, HEK293T, luminescence; HEK293T NGFI-A luciferase reporter; COUP transcription factor 2 (Homo sapiens), P24468; 370,000 tested, 0.7% active; inhibition, % at 8.6 µM;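 active = inhibition above a per-plate cutoff, mean inhibition of test wells between control levels plus 3 SD, cut at about 38% in these data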;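 also: cells cotransfected with COUP-TFII expression vector driving the NGFI-A reporter; 0% = median of COUP-TF2 test wells and 100% = reporter-only cells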
Gli-Sufu confirm: Gli-SUFU pathway antagonists, confirmation, single concentration, luciferase luminescence, Sufu-KO-LIGHT cells | shares compounds with Gli-Sufu antag | Gli luciferase reporter | inhibition, % at 5 µM | 2,500 tested, 40% active;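 active = mean inhibition at 5 µM reaching about 45%, limit read from the data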;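 also: plate controls were DMSO-treated cells for no effect and wells lacking cells for full effect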
Gli cytotox: cytotoxicity in Sufu-KO-LIGHT cells, confirmation, cytotoxicity control for Gli-SUFU antagonist project, cell-based, ATP luminescence, single concentration; AID 651994, 2013; cytotoxicity, % at 5 µM; shares compounds with Gli-Sufu antag; 2,500 tested, 32% active;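 active = mean cytotoxicity at 5 µM above about 25%, limit read from the data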;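 also: cells exposed to compound overnight for roughly 16 to 18 hours; plate controls were DMSO wells with cells for no effect and medium without cells for full effect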
Wnt3a cs: Wnt3a reporter signal inhibition, confirmation, counter-screen for Gli-SUFU antagonist project, Wnt-LIGHT cells, luminescence, single concentration | shares compounds with Gli-Sufu antag | Wnt3a-driven luciferase reporter | inhibition, % at 6.25 µM | 2,500 tested, 20% active;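 active = mean inhibition above about 25%, limit read from the data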
Starred values were filed as active, the others as inactive; · = no result given.

SMILES	NR5A2 inv ag	SRC3 inh	Gli-Sufu antag	NCOA1 inh	SRC2 inh	NR2F2 inh	Gli-Sufu confirm	Gli cytotox	Wnt3a cs
CN1/C(=C\C(=O)c2cncc(Br)c2)C(C)(C)c2ccccc21	5	23	66*	10	25	24	69*	37*	15
CCOC(=O)N1CCN(C(=O)CCCCCn2c(=S)[nH]c3ccsc3c2=O)CC1	-13	6	69*	-12	17	-5	27	2	26*
CNC(=O)C(=O)Nc1cc2c3c(c1)CCN3C(=O)CC2	5	1	96*	13	-12	-27	19	5	3
Cc1cccc(-c2nc(NCCCN(C)C)c3ccccc3n2)c1	-44	-19	55*	-21	-42	4	21	5	-49
Cc1ccccc1CNCc1ccc2c(c1)OCO2	0	9	51	-2	-3	20	27	4	1
COc1ccc2ccccc2c1CN(C)Cc1ccccc1	0	-12	83*	-19	5	-20	18	14	-7
COc1ccc(N(CC(=O)NC2CCCCCC2)S(=O)(=O)c2c(C)nn(C)c2C)cc1	8	-4	51	4	-32	-19	9	-6	-34
O=C(Cn1c(-c2cncs2)nc2ccccc21)NC1CCCCC1	·	·	·	·	17	-4	·	·	·
COc1ccc(OC)c(NC(=O)c2ccccc2N(Cc2ccccc2)C(=O)C(C)Cl)c1 (stereo not drawn)	·	·	·	·	1	-11	·	·	·
c1ccc2c(c1)Nc1cc3ccccc3cc1S2	-24	-26	-32	-57	-31	-34	·	·	·
COc1ccc(NS(=O)(=O)c2cccc(NC(=O)c3ccc(S(=O)(=O)N4CCCCCC4)cc3)c2)cc1	44	21	61*	20	·	·	63*	17	28*
Cc1ccc(/C=C2\SC(=S)N(c3cccnc3)C2=O)o1	8	-9	12	6	-12	-1	·	·	·
COc1ccc(NC(=O)N(C)[C@H]2C[C@H]3c4[nH]c5c(-c6ccccc6)cccc5c4CCN3C(=O)[C@H]2[C@H](C)O)cc1	·	·	·	·	-2	14	·	·	·
CCN(CC)S(=O)(=O)c1cccc(NC(=O)CNc2cccc(S(=O)(=O)N3CCOCC3)c2)c1	41	28	63*	27	·	·	69*	25*	29*
CC(CCN1CCC(C(O)(c2ccccc2)c2ccccc2)CC1)Oc1cc(F)cc(F)c1 (stereo not drawn)	·	·	·	·	2	17	·	·	·
CC1=C(C(=O)OC(C)C)C(c2ccccc2)NC(=O)N1C (stereo not drawn)	-2	7	57*	-5	14	22	26	1	-9
CC(C)/C=C(/C(=O)c1ccc(Cl)cc1Cl)n1cncn1	10	22	3	5	-13	1	·	·	·
CCN1C[C@@H]2[C@@H]3C(=O)N(Cc4ccccc4)C(=O)[C@@H]3[C@](CC)(C1=O)N2C(=O)c1ccc(Cl)cc1	·	·	·	·	2	12	·	·	·
CN(CC(=O)Nc1ccc(F)cc1)C(=O)COC(=O)c1ccccc1	-10	3	0	-11	-45	7	·	·	·
Cc1c(Cl)cccc1NC(=O)NN1CCN(C)CC1	2	11	95*	11	-14	-22	10	24	-7
CSCCC(NC(=O)OCc1ccccc1)C(=O)NC(Cc1c[nH]c2ccccc12)C(=O)O (stereo not drawn)	·	·	·	·	-6	-5	·	·	·
CCN=C1NC(c2ccccc2)C(C(=O)OC)=C(C)N1Cc1ccc(C(F)(F)F)cc1 (stereo not drawn)	·	·	·	·	-14	-12	·	·	·
C[C@H]1COc2cc(NCCCN3CCOCC3)ccc2S(=O)(=O)N1	·	·	·	·	-1	1	·	·	·
Cc1ccc(Cn2c(=O)n(C)c(=O)c3sccc32)cc1	7	6	22	-7	-7	-4	·	·	·
Cc1cc2c(cc(C(=O)OCC(=O)NCc3cccs3)n2C(C)C)o1	12	-8	50	-2	·	·	31	56*	-36
SMILES	NR5A2 inv ag	SRC3 inh	Gli-Sufu antag	NCOA1 inh	SRC2 inh	NR2F2 inh	Gli-Sufu confirm	Gli cytotox	Wnt3a cs
COc1ccccc1N1C(C)=CC(=C(C#N)c2nc3ccccc3s2)C=C1C	-2	19	53	-12	-11	1	54*	11	38*
NC(=O)c1ncn([C@@H]2O[C@H](C(=O)N[C@H](Cc3c[nH]c4ccccc34)C(=O)NCC(=O)N3CCCCC3)[C@@H](O)[C@H]2O)n1	·	·	·	·	11	17	·	·	·
O=C(N=Nc1c(O)[nH]c2c(Cl)cc(Cl)cc12)c1ccccc1O	·	·	·	·	-4	8	·	·	·
COc1ccc(C)cc1NCc1cccc(OC)c1OC	12	-16	4	-20	9	3	·	·	·
CCNC(=S)N(CCN(C)C)Cc1cc2cc(OCC)ccc2[nH]c1=O	-29	13	60*	-21	-5	-32	23	12	-8
Cn1cc(-c2cccc3[nH]cc(-c4ccccc4)c23)c2ccccc21	·	·	·	·	-8	-7	·	·	·
O=[N+]([O-])c1ccc(OC2OCC(O)C(O)C2O)cc1 (stereo not drawn)	·	·	·	·	0	5	·	·	·
CC(C)C[C@@H]1NC(=O)[C@H](Cc2ccccc2)N(C)C(=O)[C@H](C)NC(=O)c2ccccc2NC(=O)[C@H](Cc2ccc(O)cc2)N(C)C1=O	31	41	11	22	21	28	·	·	·
O=C1C(Cc2ccc(Br)cc2)SC(=Nc2ccccc2)N1c1ccccc1 (stereo not drawn)	5	11	-8	-32	13	14	·	·	·
O=S1(=O)c2ccc(N3CCC[C@@H]3CO)cc2OCCCN1C1CC1	·	·	·	·	-15	4	·	·	·
COC(=O)C1=C(C)N(C)C(=NCc2ccccc2C(F)(F)F)NC1c1ccc(Cl)cc1 (stereo not drawn)	·	·	·	·	-2	-15	·	·	·
Cc1csc(NC(=O)CCc2nc3ccccc3s2)n1	-16	-6	99*	-24	-17	16	10	6	-39
Cc1cc(-c2nnc3n2N=C(c2ccc(-c4ccccc4)cc2)CS3)n[nH]1	16	-16	15	-2	-21	-17	·	·	·
O=C(c1ccc([N+](=O)[O-])cc1)N(Cc1ccc(Cl)cc1)N1C(=O)CCCC1=O	-6	-9	78*	10	-10	-2	90*	71*	10
CCCN(CCC)CCN1C(=O)C2C(C(=O)Nc3ccc(C)cc3)C3C=CC2(O3)C1C(=O)NC1CCCCC1 (stereo not drawn)	18	-2	16	-5	10	-2	·	·	·
